Compounds with a hit are over-represented: about 0.9% of the library has one in this group of screens.
GPT2 inhibitor: inhibitors of human GPT2 alanine aminotransferase; Q8TD30; Recombinant GPT2, coupled pyruvate oxidase/HRP Amplex Red fluorescence; 100,000 compounds, 0.25% hits; Potency, µM (top dose mostly 57.7 µM), for the others: at the highest dose activity change, negative = inhibition, most hits filed as inhibitors; also: potency is read from the fitted curve at half-maximal effect; nearly all actives have a fitted effect of over 60% in size
Target sequence (Q8TD30 whole entry, looked up): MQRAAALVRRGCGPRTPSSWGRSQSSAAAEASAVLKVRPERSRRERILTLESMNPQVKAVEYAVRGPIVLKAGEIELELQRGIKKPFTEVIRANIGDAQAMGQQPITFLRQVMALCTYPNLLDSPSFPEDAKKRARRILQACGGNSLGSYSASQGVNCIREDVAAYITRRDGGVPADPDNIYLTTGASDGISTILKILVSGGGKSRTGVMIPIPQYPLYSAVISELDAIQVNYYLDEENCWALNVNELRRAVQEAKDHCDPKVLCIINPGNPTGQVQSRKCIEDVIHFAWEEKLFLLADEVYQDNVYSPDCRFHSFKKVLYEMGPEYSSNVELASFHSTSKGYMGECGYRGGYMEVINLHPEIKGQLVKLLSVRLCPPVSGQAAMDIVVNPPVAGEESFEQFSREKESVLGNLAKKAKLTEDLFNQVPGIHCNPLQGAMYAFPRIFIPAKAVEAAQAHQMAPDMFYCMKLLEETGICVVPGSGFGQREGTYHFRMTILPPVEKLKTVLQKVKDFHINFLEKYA
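Fluorescence read-out: pyruvate from GPT2 turnover coupled to pyruvate oxidase, HRP and Amplex Red (0.2mM ThPP, 0.2U/mL PO and HRP, 50uM Amplex final). Substrates 250uM a-KG, 2mM L-alanine; enzyme 10ng/uL; 30 min RT.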
SNCA expr inhib: inhibitors of alpha-synuclein (SNCA) gene expression; HEK-293 SNCA-luciferase knock-in, luminescence, 24 h; Potency, µM (doses to about 57.2 µM), inactives show top-dose activity change, negative = inhibition, usual class: inhibitors; 140,000 compounds, 0.17% hits;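 also: potency is read from the fitted curve at half-maximal effect; plate controls were DMSO cells for no effect and cell-free wells for full effect; nearly all actives have a fitted effect of over 45% in size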
IP6K1 inh: blocks human inositol hexakisphosphate kinase 1; 140,000 compounds, 0.81% hits; Q92551; activity change, % (series mostly up to about 58 µM); IP6K1 kinase, ADP-Glo luminescence, 2 h; hits give low values; AID 1645851; in the data active = activity change below about -25%
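ADP-Glo luminescence measures ADP made by human IP6K1 during a 2 h RT reaction with ATP/IP6 (mix at 1.3 mM/130 uM); top library doses 57.5 and 19.1 uM final.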
SNCA viab count: counter-screen for SNCA expression inhibitors: cell viability. HEK-293-SNCA-luc viability, GF-AFC fluorescence, 24 h. Potency, µM (top dose mostly 57.1 µM), without a hit: at the highest dose activity change, negative = cytotoxicity, usual class: cytotoxic. 150,000 compounds, 0.12% hits. AID 1671193;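 also: potency is read from the fitted curve at half-maximal effect; 0% = DMSO-treated cells and -100% = medium-only wells without cells; nearly all actives have a fitted effect of over 30% in size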
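Cytotoxicity counterscreen: after 24 h compound treatment of genome-edited SNCA-luciferase HEK-293 cells, live-cell protease substrate GF-AFC read by fluorescence after 30 min; activity scaled between DMSO (0%) and medium-only (-100%), curves Hill-fitted.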
IP6K1 inh cnf: human IP6K1 inhibition, confirmatory; shares compounds with IP6K1 inh; recombinant IP6K1 kinase, ADP-Glo luminescence, 2 h; Potency, µM (highest dose often 49 µM), without a hit: at the top dose activity change, negative = inhibition, actives largely listed as inhibitors; 1,200 compounds, 13% hits; AID 1645852; also: potency is read from the fitted curve at half-maximal effect; nearly all actives have a fitted effect of over 65% in size
Active calls of the source: *; i = inactive; ? = inconclusive; . = not tested or not shown; ! = a repeat was not active; [ ] = dose if it differs, or a comment. Unless noted, calls follow the shape of the dose curve; as a rule, active = well fitted curve in the direction sought with a large enough effect; inconclusive = small, poorly fitted or top-dose-only effect, or another doubt; inactive = no such curve, though single readings can be large; an effect the other way counts as inactive or inconclusive. Unless noted, % is scaled to controls: 0 for no effect and ±100 for the full control effect.

SMILES | GPT2 inhibitor | SNCA expr inhib | IP6K1 inh | SNCA viab count | IP6K1 inh cnf
Cc1ccccc1CNC(=O)c1cc2cccc3c2n1CC(C)S3 (centres undefined) | . | -28.8% | 26.3 | 4.3% | .
CCOC(=O)N1CCN(Cc2nc3cc(NC(=O)c4ccc(OC)cc4)ccc3n2C(C)C)CC1 | . | -6.9% | -19.5 | 5.1% | .
CCC(C)CC(=O)OC1C(=O)C(CO)=CC(O)C1C(C)C (centres undefined) | i | . | -7.5 | 18.9µM* | .
O=C(Cc1ccc(F)cc1)N1CCN(c2nccc(Nc3ccccc3Cl)n2)CC1 | i | -10.5% | -9.0 | -3.5% | .
O=C(Cn1cc(S(=O)(=O)Cc2cccc(Cl)c2)c2ccccc21)Nc1ccc(F)c(Cl)c1 | . | -26.2% | -37.3* | -17.0% | 0.4%
CCOC(=O)[C@@H]1CN(C(=O)c2ccc(C)cc2)[C@H]2c3cccc(F)c3O[C@@H]12 | . | . | 11.8 | . | .
O=C(NC1CCCC1)C1CCN(Cc2ccccc2-c2cccnc2)CC1 | i | -19.3% | 7.3 | 1.0% | .
CC(C)(Oc1nn(Cc2cccc(Cl)c2)c2ccccc12)C(=O)NC1CC1 | -10.3%[88.5 µM] | ? | -0.9 | -22.3%[87.6 µM] | .
C[C@@H](N)C(=O)N1CCC(n2nccc2NC(=O)Nc2cccc(F)c2)CC1 | -17.9% | 7.9% | -11.4 | -5.7% | .
CCOc1ccc(NC(=O)NCCCN2CCN(c3ccc(OC)cc3)CC2)cc1 | . | 3.7% | 21.0 | 1.2% | .
COc1ccc2nc(N3CCN(C(=O)CS(=O)(=O)c4ccc(C)cc4)CC3)sc2c1 | . | -17.0% | -28.7* | 3.3% | -13.8%
O=[S+]([O-])(c1cccc(C(F)(F)F)c1)N1CCCN(c2ccc3nnc(-c4ccccc4)n3n2)CC1 | . | . | -3.2 | . | .
NC(=O)c1cc(S(=O)(=O)NCC2CCC(C(=O)Nc3ccc(Cl)cc3)CC2)cs1 (centres undefined) | . | 3.2% | 1.0 | 10.9% | .
O=C(Nc1nnc(N2CCCCCC2)s1)Nc1cc(F)ccc1F | . | 12.4% | -29.3* | 7.8% | -10.0%
COc1ccc(-c2nn(-c3ccc(F)cc3)c(OC(C)=O)c2-c2ccc(NC(C)=O)cc2)cc1OC | ? | 19.4% | 28.7 | -12.4% | .
O=C(NCCc1nc(-c2ccccc2)cs1)c1ccc2nccn2c1 | i | -11.3% | -41.1* | ? | ?
Cc1ccc2c(c1)C(c1ccc(F)cc1)N(C(=O)c1cccc(C(F)(F)F)c1)CC(=O)N2 (centres undefined) | . | ? | -26.0* | -28.1% | ?
O=C(NCc1cccc(C(F)(F)F)c1)c1ccc2nnc(Cc3ccco3)n2c1 | 2.2% | -5.8% | -29.9* | -6.0% | ?
CCCCN(CC)C(=O)Cn1c(=O)n(-c2ccc(OCC)cc2)c(=O)c2c3c(sc21)CCC3 | . | -3.3% | -33.4* | 3.6% | 9.7%
O=C(NCCc1ccc(Cl)cc1)c1nc(-c2cccc(C(F)(F)F)c2)c2ccccn12 | -4.0% | -12.4% | -2.6 | 8.2% | .
CCC(=O)NCc1cc2c(nc1OC)CN(C1CCCC1)C2=O | 0.9%[11.5 µM] | 4.1% | -32.8* | 18.5% | -9.9%
O=C(C1CCC1)N1CCOc2ccc(CN3CCCCCC3)cc2C1 | i | 21.4% | 3.6 | -7.7% | .
CCN1CCN(C(=O)C2CCN(c3ccnc4ccnn34)CC2)CC1 | i | -5.3%[87.6 µM] | 20.2 | ? | .
CCOC(=O)c1ccc(NC(=O)CSc2nc3cc4ccccc4cc3[nH]2)cc1 | . | -1.8% | -25.5* | -6.0% | 15.4%
COc1ccc(-c2nc(C3CC3)nc3c2CN(C(=O)c2ccc(C(F)(F)F)cc2)CC3)cc1 | i | ? | -11.2 | 10µM* | .
SMILES | GPT2 inhibitor | SNCA expr inhib | IP6K1 inh | SNCA viab count | IP6K1 inh cnf
COCCN1CCCN(C(=O)NCCc2ccccc2)c2ccccc21 | 2.8% | -7.4% | -7.7 | 6.8% | .
CCn1c(C(=O)N(C2CC2)C2CC2)cc2c3c(ncn3C)c(Nc3cc(C)n(C)n3)nc21 | -10.5% | 10.4% | -6.9 | ? | -1.9%
COc1cccc(NC(=O)CN2CCCN(S(=O)(=O)c3ccc(Br)cc3)CC2)c1 | . | 53.6% | -19.2 | -21.9% | .
Cc1cc(C)cc(NC(=O)CSc2nccn2-c2ccccc2)c1 | . | -6.4% | 21.2 | 7.0% | .
CCCc1noc(-c2ccn3c(CNC(=O)c4ccc(C)c(C)c4)nnc3c2)n1 | i | -16.4% | 12.6 | 6.7% | .
Cc1ccc([N+](=O)[O-])cc1S(=O)(=O)N(C)/N=C/c1cnc2ccc(Br)cn12 | ? | . | -25.4* | ? | ?
COc1ccccc1-c1cccc(C(=O)N2CCC[C@H]2C(=O)N2CCCCC2)c1 | 3.4% | -2.3% | -8.1 | -2.3%[12.5 µM] | .
COc1ccc(NC(=O)C2CCC(CNS(=O)(=O)c3csc(C(N)=O)c3)CC2)cc1 (centres undefined) | . | -16.9% | -38.9* | 8.0% | ?
COc1cc(Nc2ncc3c(n2)-c2ccc(Cl)cc2C(c2c(F)cccc2OC)=NC3)ccc1C(=O)O | 4.1% | -10.2% | -37.0*! | -14.4% | ?
COc1ccccc1NC(=O)c1c(NC(=O)c2ccccc2Cl)sc2c1CCC2 | . | 8.8% | -30.5* | 11.4% | 11.5%
Cc1ccc(C(=O)N2CCC(Cc3nc(C(C)C)no3)CC2)cc1C | 1.9% | ? | -27.1* | -17.4% | -8.1%
Cc1cc(-c2nc3ccncc3[nH]2)c(C)o1 | ? | 93.6%[87.6 µM] | 8.0 | -7.5%[87.6 µM] | .
C=C1CC2OC(=O)C(=C)C2C(OC(=O)/C(C)=C\C)CC2(C)OC1=CC2=O (centres undefined) | ? | . | -8.1 | ? | .
Cc1cccc2c1O[C@H]1[C@H](C(N)=O)CN(C(=O)c3ccc(C(F)(F)F)cc3)[C@@H]21 | . | . | 8.8 | . | .
Fc1ccc(C(c2ccc(F)cc2)N2CCN(CC=Cc3ccccc3)CC2)cc1 | 4.32µM* | 13.6% | . | ? | .
O=c1cc(-c2ccncc2)oc2c(-c3cccc(CO)c3)nccc12 | i | -7.1%[87.6 µM] | -11.1 | 0.5%[87.6 µM] | .
O=C(C1CCCC1)N1CC2(CCCN(CC3CCCCC3)C2)Cc2ccccc21 (centres undefined) | -0.7% | -10.0% | 3.2 | 8.1% | .
CC(C)C[C@@H]1N[C@H](C(=O)NC2CCC2)Cc2cn(Cc3ccccn3)c3cccc1c23 | -6.0%[88.5 µM] | ? | -11.1 | ? | .

Screens as filed in PubChem BioAssay.
